As usually defined, the inhibition is the relative decrease from the control value, in per cent.

The text below walks through data of PubChem BioAssay.

The nature of assay [1]: inhibitors of TNFa-induced NFkB p65 translocation, primary screen, imaging, HUVEC, MLSMR starter and 10KST1 sets (AID 438;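 active = inhibition above 20% together with a positive visual image hit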;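 also: compound added about 3h40 before a 20 min TNFalpha stimulation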;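 as to inhibition: signal is the nuclear over cytoplasmic p65 intensity ratio per well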). As to conditions: HUVEC TNFa-induced p65 nuclear translocation; cell count: measured here: nuclei count (cytotoxicity indicator), at 2.08 µM; inhibition: at 2 µM, stronger effect = higher value, 0% TNFa-plus-vehicle, 100% no-TNFa wells.
Assay [2] can be described thus: reduction of polyQ htt aggregates in cells – imaging, exon1htt(103Q)mCFP cells, high-content imaging, primary screen (AID 483;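 active = visual image review flags a hit and inhibition of aggregation exceeds 20%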;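 also: compound exposure lasted 3 days before fixation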;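 as to nuclei count: percent of the per-plate median nuclei count of sample wells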). The settings on record: exon1htt(103Q)mCFP cell line, aggregate imaging, at 2 µM; inhibition of aggregation: stronger effect = higher value; nuclei count: measured here: cell count, toxicity.
Assay [3] can be described thus: endothelial E-selectin expression blockers – imaging, HUVEC, immunofluorescence, MLSMR starter and 10KST1 sets, primary screen (AID 487;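 active = visually confirmed hit in the image check and inhibition above 20%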;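 as to inhibition: signal is fraction of cell area covered by stained E-selectin grains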;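 as to nuclei count: 100% = median nuclei count of all wells on the same plate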). As to conditions: HUVEC TNFalpha-induced E-selectin immunofluorescence imaging, at 2 µM; inhibition: stronger effect = higher value; nuclei count: measured here: cell number, toxicity.
Assay [4] deals with Voltage-gated potassium channel subunit beta-2 (Rattus norvegicus) (UniProt P62483). Put plainly: inhibitors of rat Kvbeta2 reductase activity – biochemical, NADPH fluorescence, primary screen (AID 622).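 Also: slope of raw intensity against log time taken from 70 to 1610 s.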 The settings on record: recombinant KvBeta, 4-cyanobenzaldehyde reduction, at 10 µM, stronger effect = higher value.
Voltage-gated potassium channel subunit beta-2 (Rattus norvegicus), sequence (P62483 whole entry, looked up): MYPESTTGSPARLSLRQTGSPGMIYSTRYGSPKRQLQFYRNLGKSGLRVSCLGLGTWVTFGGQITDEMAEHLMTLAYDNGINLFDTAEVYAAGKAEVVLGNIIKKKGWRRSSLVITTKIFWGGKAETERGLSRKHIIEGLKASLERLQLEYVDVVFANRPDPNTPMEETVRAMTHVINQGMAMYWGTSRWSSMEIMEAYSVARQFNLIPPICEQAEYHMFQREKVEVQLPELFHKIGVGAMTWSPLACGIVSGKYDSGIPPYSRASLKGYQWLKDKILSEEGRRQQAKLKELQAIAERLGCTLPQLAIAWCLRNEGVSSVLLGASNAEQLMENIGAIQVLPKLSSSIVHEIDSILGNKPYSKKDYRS
Assay [5] shares this target. Description: enhancers of rat Kvbeta2 NADPH turnover – biochemical, NADPH fluorescence, primary screen (AID 623;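 active = NADPH fluorescence slope more negative than the mean of all samples by about 3 SD, 99.7% confidence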;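 also: fluorescence intensity change per second fitted from 20 to 320 s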). As to conditions: Recombinant KvBeta, NADPH fluorescence decrease slope, 10 min; at 10 µM; stronger effect = lower value.
Assay [6] has as its target Alpha-2C adrenergic receptor (Homo sapiens) (UniProt P18825). Put plainly: compounds altering alpha2C-coupled GIRK flux – cell-based, HEK293 alpha2C/GIRK1/2, thallium flux, primary screen (AID 624;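 active = fluorescence slope after compound addition differing from the mean of all screened samples at 99.7% confidence, in either direction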;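 also: slope of fluorescence ratio to pre-addition baseline per second over 15 to 24 s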). As to conditions: thallium flux BTC fluorescence, at 10 µM, actives lie on both sides.
A short description of assay [7]: blockers of RIG-like receptor reporter activation – cell-based, Sendai virus stimulus, luciferase, 10K MLSCN set, TLR/RLR signaling modifier project, primary screen (AID 602276;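 active = inhibition at or above 50% at 10 µM; inactive = inhibition below 50%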;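 also: firefly luciferase from ISG56 promoter only with Renilla not read in this screen; 0% = Sendai virus plus DMSO and 100% = medium plus DMSO without virus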). As to conditions: HEK293 RL24 IRF3 luciferase reporter, at 10 µM, stronger effect = higher value. On the technique in general: A reporter such as luciferase makes a cellular process visible.
Assay [8] can be described thus: TLR3 IRF3 reporter activation blockers – cell-based, poly I:C stimulus, luciferase, 10K MLSCN set, primary screen (AID 602277;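 active = inhibition of the reporter signal at or above 50%; inactive = inhibition below 50%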). The settings on record: HEK293-TLR3 RL24 IRF3 luciferase reporter, at 10 µM, stronger effect = higher value.

Each structure is given as a SMILES string. Active and inactive are the calls of the source.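 The calls were made as follows, unless noted: active = fluorescence slope higher than the sample average by over 3 SD (cut at about -0.22 in these data, passing the limit was not always enough); inactive = the rest.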

Alpha-2C adrenergic receptor (Homo sapiens), sequence (P18825 whole entry, looked up): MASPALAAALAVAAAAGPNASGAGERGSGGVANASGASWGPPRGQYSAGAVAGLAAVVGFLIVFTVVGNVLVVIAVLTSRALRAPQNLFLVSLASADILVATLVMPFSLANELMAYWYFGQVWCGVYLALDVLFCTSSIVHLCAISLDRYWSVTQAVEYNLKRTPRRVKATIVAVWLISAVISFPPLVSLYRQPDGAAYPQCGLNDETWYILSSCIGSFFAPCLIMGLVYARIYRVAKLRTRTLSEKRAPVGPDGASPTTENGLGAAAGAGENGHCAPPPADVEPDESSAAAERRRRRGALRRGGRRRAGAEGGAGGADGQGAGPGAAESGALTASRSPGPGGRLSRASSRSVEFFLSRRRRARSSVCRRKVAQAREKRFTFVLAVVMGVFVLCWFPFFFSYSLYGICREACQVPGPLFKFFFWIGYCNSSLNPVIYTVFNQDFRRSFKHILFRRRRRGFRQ

On to `COc1ccc(C(c2sc3nc(C)nn3c2O)N2CCCCC2)cc1` (centres undefined), for which the cell count in assay [1] came to 639. The inhibition in assay [1] is -6.4% (inactive); in assay [3], -42.5% (inactive); in assay [7] it was 8.51% (inactive); in assay [8], 27.4% (inactive). In addition, in assay [2], the inhibition of aggregation was -33.8% (inactive). The nuclei count in assay [2] came to 114%; in assay [3] it was 108%. Moreover, in assay [4], the fluorescence slope is -0.603 (inactive). The NADPH fluorescence slope in assay [5] was -4.6e-05 (inactive). Besides, in assay [6], the slope was 0.00737 (inactive).
Regarding `COC(=O)CCC(NC(=O)c1cc(-c2ccc3c(c2)OCCO3)oc1C)C(=O)OC` (centres undefined), the cell count in assay [1] was determined as 320. Also, the inhibition is 20% (active) in assay [1], 13.3% (inactive) in assay [3], -2.55% (inactive) in assay [7] and -6.77% (inactive) in assay [8]. Further, in assay [2], the inhibition of aggregation was 0.3% (inactive). The nuclei count in assay [2] and in assay [3] was 104% throughout. Also, the fluorescence slope in assay [4] is -0.48 (inactive). Further, in assay [5], the NADPH fluorescence slope was -3e-05 (inactive). Moreover, in assay [6], the slope is 0.00476 (inactive).
On to `CC1Cc2ccccc2N1C(=O)CSc1nnc2n1C(C)(C)Cc1ccccc1-2` (centres undefined), for which, in assay [1], the cell count was determined as 247. The inhibition is -0.2% (inactive) in assay [1], 5.5% (inactive) in assay [3], 5.38% (inactive) in assay [7] and -63.7% (inactive) in assay [8]. For the same molecule, the inhibition of aggregation in assay [2] was 21.8% (inactive). The nuclei count in assay [2] is 84.2%; in assay [3], 69.7%. Further, in assay [4], the fluorescence slope was -0.434 (inactive). Moreover, in assay [5], the NADPH fluorescence slope is 2.5e-05 (inactive). For the same molecule, in assay [6], the slope was 0.00483 (inactive).
For `COCCNC(=O)CN1CCC(NC(=O)Nc2ccc(C(F)(F)F)cc2)CC1`, in assay [1], the cell count was determined as 515. In addition, the inhibition in assay [1] is 0.8% (inactive); in assay [3] it was -85% (inactive); in assay [7], 5.43% (inactive); in assay [8], 3.51% (inactive). For the same molecule, in assay [2], the inhibition of aggregation was -24.7% (inactive). Also, the values for the nuclei count in assay [2] and in assay [3] were 70.9% and 96.8%, respectively. For the same molecule, the fluorescence slope in assay [4] is -0.296 (inactive). The NADPH fluorescence slope in assay [5] is -4.5e-05 (inactive). In addition, in assay [6], the slope was 0.0053 (inactive).
`COc1ccccc1NC(=O)CSc1nnc(-c2ccncc2)o1`: the cell count in assay [1] amounted to 469. Also, the inhibition in assay [1] is 5.3% (inactive); in assay [3], -23.6% (inactive); in assay [7] it was -2.18% (inactive); in assay [8], -9.84% (inactive). Also, the inhibition of aggregation in assay [2] was -7.5% (inactive). Further, the results for the nuclei count in assay [2] and in assay [3] were 110% and 117%, respectively. Moreover, the fluorescence slope in assay [4] is -0.506 (inactive). In assay [5], the NADPH fluorescence slope is 1.9e-05 (inactive). For the same molecule, the slope in assay [6] is 0.00395 (inactive).
For the molecule `CCOC(=O)C(NC(=O)CC)(Nc1ccc(S(=O)(=O)Nc2onc(C)c2C)cc1)C(F)(F)F` (centres undefined), the cell count in assay [1] came out at 320. The inhibition in assay [1] is 3.4% (inactive); in assay [3], -27.3% (inactive); in assay [7], 11.3% (inactive); in assay [8], 14.1% (inactive). For the same molecule, the inhibition of aggregation in assay [2] is 0.6% (inactive). Besides, the results for the nuclei count in assay [2] and in assay [3] were 95% and 104%, respectively. Also, in assay [4], the fluorescence slope was -0.61 (inactive). The NADPH fluorescence slope in assay [5] was -1.1e-05 (inactive). Also, in assay [6], the slope was 0.00634 (inactive).
`CCCCSc1nc(CCC)cc(=O)[nH]1`: the cell count in assay [1] was found to be 383. The inhibition in assay [1] was -0.3% (inactive); in assay [3], 3.8% (inactive); in assay [7], 5.02% (inactive); in assay [8] it was 2.79% (inactive). In assay [2], the inhibition of aggregation was -4% (inactive). Besides, the nuclei count in assay [2] came out at 98.2%; in assay [3], 116%. Further, the fluorescence slope in assay [4] is -0.34 (inactive). Besides, the NADPH fluorescence slope in assay [5] is 5.5e-06 (inactive). Besides, the slope in assay [6] was 0.00636 (inactive).
As for `CCN(CC)CCCNC1CCS(=O)(=O)C1` (centres undefined), in assay [1], the cell count was found to be 730. Moreover, the inhibition is -7.4% (inactive) in assay [1], -19.7% (inactive) in assay [3], 2.02% (inactive) in assay [7] and 13.2% (inactive) in assay [8]. In assay [2], the inhibition of aggregation is 10.5% (inactive). Besides, the nuclei count in assay [2] came to 126%; in assay [3] it was 118%. Besides, in assay [4], the fluorescence slope was -0.502 (inactive). In assay [5], the NADPH fluorescence slope is -6.6e-05 (inactive). The slope in assay [6] was 0.00536 (inactive).
In the case of `Cc1sc2nc(SCC(=O)NCCO)n(C)c(=O)c2c1C`, the cell count in assay [1] came out at 368. Further, the inhibition in assay [1] was 4.3% (inactive); in assay [3], 4.8% (inactive); in assay [7] it was 5.26% (inactive); in assay [8], 26% (inactive). Further, the inhibition of aggregation in assay [2] is 12.1% (inactive). For the same molecule, the nuclei count came out at 109% in assay [2] and 112% in assay [3]. The fluorescence slope in assay [4] was -0.343 (inactive). Further, the NADPH fluorescence slope in assay [5] is -5.2e-05 (inactive). Moreover, the slope in assay [6] was 0.00646 (inactive).
For `C=CCNc1oc(-c2cccc3ccccc23)nc1C#N`, in assay [1], the cell count came to 365. In addition, the inhibition in assay [1] is -0.4% (inactive); in assay [3], -110% (inactive); in assay [7] it was -4.72% (inactive); in assay [8], -35.7% (inactive). The inhibition of aggregation in assay [2] is 9.2% (inactive). The nuclei count in assay [2] stood at 98.8%; in assay [3], 97.4%. Besides, the fluorescence slope in assay [4] was -0.0687 (active). In assay [5], the NADPH fluorescence slope was 1.5e-06 (inactive). For the same molecule, the slope in assay [6] is 0.00477 (inactive).
`Clc1cccc(Cl)c1COc1ccncc1`: the cell count in assay [1] was determined as 353. Besides, the inhibition in assay [1] was 4.4% (inactive); in assay [3] it was 7.5% (inactive); in assay [7] it was -16.2% (inactive); in assay [8] it was -12% (inactive). The inhibition of aggregation in assay [2] was 11.7% (inactive). Also, the nuclei count in assay [2] was 89.4%; in assay [3], 104%. For the same molecule, in assay [4], the fluorescence slope is -0.516 (inactive). Besides, the NADPH fluorescence slope in assay [5] was 7.2e-05 (inactive). Further, the slope in assay [6] is 0.00644 (inactive).
As for `O=C1CCC(c2ccccc2)N1C(=O)c1cccnc1` (centres undefined), the cell count in assay [1] was 565. Further, the inhibition is -17.3% (inactive) in assay [1], -57.8% (inactive) in assay [3], -4.49% (inactive) in assay [7] and 9.24% (inactive) in assay [8]. Moreover, the inhibition of aggregation in assay [2] was -4.3% (inactive). The nuclei count turned out to be 98% in assay [2] and 111% in assay [3]. In addition, in assay [4], the fluorescence slope was -0.512 (inactive). Further, in assay [5], the NADPH fluorescence slope was -6.9e-05 (inactive). The slope in assay [6] is 0.00593 (inactive).
Consider `O=C(NCCN1CCCCCC1)c1ccc(N2CCCC2=O)cc1`, for which, in assay [1], the cell count was found to be 561. Moreover, the inhibition is -4.7% (inactive) in assay [1], 60.4% (inactive) in assay [3], 16.9% (inactive) in assay [7] and 17.9% (inactive) in assay [8]. Also, the inhibition of aggregation in assay [2] was 23.6% (inactive). Besides, the nuclei count turned out to be 84.5% in assay [2] and 24.3% in assay [3]. The fluorescence slope in assay [4] was -0.406 (inactive). Moreover, in assay [5], the NADPH fluorescence slope is -4.1e-05 (inactive). In addition, the slope in assay [6] is 0.00534 (inactive).
Turning to `Cn1cc(Cl)c(C(=O)N(Cc2ccccc2)c2ccccn2)n1`, the cell count in assay [1] stood at 623. Besides, the inhibition was 8.3% (inactive) in assay [1], -5.2% (inactive) in assay [3], -18.3% (inactive) in assay [7] and 0.52% (inactive) in assay [8]. Besides, the inhibition of aggregation in assay [2] was -6.5% (inactive). Moreover, the nuclei count was 102% in assay [2] and 117% in assay [3]. Besides, the fluorescence slope in assay [4] is -0.584 (inactive). Further, the NADPH fluorescence slope in assay [5] was -3.1e-06 (inactive). Moreover, in assay [6], the slope is 0.00695 (inactive).
